Results taken from PubChem BioAssay (NCATS).
Records with an inconclusive call do not appear. Activity calls are given as the source filed them. The call rests on the fitted dose curve; in most records, active means well fitted inhibition curve with a large enough effect; inconclusive means small, poorly fitted or top-dose-only effect; inactive means no such curve, though single readings can be large or run the other way. Residues, ends and D or L forms follow the SMILES beside them. *: point of attachment. Cbz = O=C(OCc1ccccc1)*

Experiment: qHTS Screen of the MIPE 4.0 Collection Against Ewings Sarcoma (EW8) (AID 1259255); further: nearly all actives have a fitted effect of over 35% in size;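 on viability: 100% = DMSO-treated cells and 0% = medium-only wells without cells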
Details: EW8 Ewing sarcoma viability, CellTiter-Glo, 48 h; series mostly up to 45.8 µM; viability: at the top concentration
Excerpt: There is a large unmet medical need for treatments for Ewing sarcoma, a pediatric sarcoma. We sought to identify compounds that inhibited Ewing sarcoma cells in vitro with the goal to then test promising drugs in two drug combinations in vitro to look for synergistic drug combinations. Promising combinations would then proceed to additional validation, including in vivo testing.
Using the NCATS developed oncology compound library called the Mechanism of Interrogation Plate (MIPE), four Ewing sarcoma cell lines were evaluated (TC32, TC71, RDES, EW8). Compounds, in a 12-point titration series, were incubated with cells for 48 hours and the read out was cell viability (CellTiter-Glo from Promega). These initial experiments were used to select appropriate concentrations of each single agent for subsequent two-drug matrix combinations such that the concentrations in the matrices would span both activity and non-activity.
Cells, in the log phase of growth, were seeded in 5 uL of RPMI plus 5% FBS, […] L-glutamine, 100 U/ml penicillin and 100 ug/ml streptomycin into 1536-well solid-bottom white tissue culture treated Greiner Bio One Plates (789173-F) using a MultiDrop Combi (Thermofisher Scientific) dispenser and a small sterile cassette. One column was media alone to be used as a :"no cells" control. The plates were then covered with sterilized stainless steel gasketed lids from Kalypsys. After allowing cells to attach for 4 hours, 23 nL of test compound or control (negative control DMSO and positive control 9.2 uM Bortezomib-final) were added from a 1536-well polypropylene compound source plate to each well using a 1536 head pin tool from Kalypsys. Cells were then incubated for 48 hours at 37C, 95% relative humidity and 5% CO2. After 48 hours, plates were removed from the incubator and 3 uL of CellTiter-Glo (Promega) was added using an Aurora Flying Reagent Dispenser Bioraptor. Plates were incubated at room temperature for 10 minutes prior to reading the luminescence on the Viewlux (PerkinElmer). The relative luciferase units are used to calculate the percent activity using the activity of DMSO in the cells and no cells columns for normalization of no inhibition and full inhibition respectively.
Potency means the concentration at half of the fitted maximal effect.

| SMILES | viability | Potency |
| --- | --- | --- |
| C[C@@H]1C(=O)O[C@H]2CC34[C@H]5C[C@@H](C(C)(C)C)C36[C@H](OC(=O)[C@@H]6O)O[C@@]4(C(=O)O5)[C@]21O (stereo not given in full) | 113% (inactive) | – |
| c1cc(CN2CCCNCCNCCCNCC2)ccc1CN1CCCNCCNCCCNCC1 | 113% (inactive) | – |
| Cc1ccccc1C(=O)Nc1ccc(C(=O)N2CCCC(O)c3cc(Cl)ccc32)c(C)c1 (stereo not given) | 105% (inactive) | – |
| C=Cc1c(C)c2cc3nc(cc4[nH]c(cc5nc(cc1[nH]2)C(C)=C5CCC(=O)O)c(CCC(=O)OC)c4C)[C@@]1(C)C3=CC=C(C(=O)OC)[C@H]1C(=O)OC | – | 0.118 µM (active) |
| CN(C)c1ccc2cc(C(=O)N[C@@H](CCCN=C(N)CCl)C(=O)NCc3ccccc3)ccc2c1 | – | 9.35 µM (active) |
| C=C(C)[C@@H]1CC[C@]2(C)CC[C@]3(C)[C@H](CC[C@@H]4[C@@]5(C)CC[C@H](O)C(C)(C)[C@H]5CC[C@]43C)[C@@H]12 | 123% (inactive) | – |
| FC(F)c1nc2ccccc2n1-c1nc(N2CCOCC2)nc(N2CCOCC2)n1 | – | 3.72 µM (active) |
| COC(=O)[C@H](CCCN=C(N)N)NS(=O)(=O)c1ccc(C)cc1 | 105% (inactive) | – |
| CC(C)C[C@@H](C=O)NC(=O)[C@H](CC(C)C)NC(=O)[C@H](CC(C)C)NC(=O)OCc1ccccc1 (Cbz-Leu-Leu-Leu-aldehyde) | – | 0.332 µM (active) |
| O=C(C[C@@H]1CC=CCCC(=O)O[C@H](c2ccccc2)CNC1=O)NCc1ccc(Cl)cc1 | 115% (inactive) | – |
| CN[C@H](CC(C)C)C(=O)N[C@H]1C(=O)N[C@@H](CC(N)=O)C(=O)N[C@@H]2C(=O)N[C@H]3C(=O)N[C@H](C(=O)N[C@H](C(=O)O)c4cc(O)cc(O)c4-c4cc3ccc4O)[C@H](O)c3ccc(c(Cl)c3)Oc3cc2cc(c3O[C@@H]2O[C@H](CO)[C@@H](O)[C@H](O)[C@@H]2O[C@H]2C[C@](C)(N)[C@H](O)[C@H](C)O2)Oc2ccc(cc2Cl)[C@H]1O | 110% (inactive) | – |
| FC(F)(F)c1ccc(Nc2nc3ccc(Oc4ccnc(-c5ncc(C(F)(F)F)[nH]5)c4)cc3[nH]2)cc1 | – | 11.8 µM (active) |
| Oc1ccc([C@@H]2Oc3ccc(O)cc3[C@@H]3CCC[C@@H]32)cc1 | – | 10.5 µM (active) |
| CC(O)(C#Cc1ccc2c(c1)N(c1nc(N)ncc1Cl)CC2)c1nccs1 (stereo not given) | – | 20.9 µM (active) |
| NC1=N[C@H]2[C@H](CS[C@H]2CCCCC(=O)O)N1 | 127% [at 23.2 µM] (inactive) | – |
| O=C(NCc1ccccc1)[C@H](Cc1ccccc1)NC(=O)[C@@H]1O[C@@H]1C(=O)NCCc1ccc(O)cc1 | – | 1.05 µM (active) |
| CCCCCCCCCCCC(CC1OC(=O)C1CCCCCC)OC(=O)C(CC(C)C)NC=O (stereo not given) | 120% (inactive) | – |
| CN(C)CC[C@H](c1ccc(Cl)cc1)c1ccccn1 | 101% (inactive) | – |
| N#CC(=C(O)c1ccc(Cl)cc1Cl)c1nc2cc(Cl)ccc2c(=O)[nH]1 | 115% (inactive) | – |
| COc1cc(C)c(C=CC(C)=CC=CC(C)=CC(=O)O)c(C)c1C | 111% (inactive) | – |

| SMILES | viability | Potency |
| --- | --- | --- |
| O=C1NC(O)CCN1[C@@H]1O[C@H](CO)[C@H](O)[C@H]1O (stereo not given in full) | 120% (inactive) | – |
| CON=C(C(=O)N[C@@H]1C(=O)N2C(C(=O)O)=C(CSC(=O)c3ccco3)CS[C@H]12)c1csc(N)n1 | 118% (inactive) | – |
| O=C(C=CC=Cc1ccc2c(c1)OCO2)N1CCCCC1 | 109% (inactive) | – |
| CNC(=O)Nc1ccc(-c2nc(N3CC4CCC(C3)O4)c3cnn(C4CCC5(CC4)OCCO5)c3n2)cc1 | – | 0.0132 µM (active) |
| O=C(C=CC#Cc1cccc(NS(=O)(=O)c2ccccc2)c1)NO | – | 0.935 µM (active) |
| COc1ccc(S(=O)(=O)Nc2cccnc2Nc2ccc(O)cc2)cc1 | – | 0.0935 µM (active) |
| C=CC(=O)Nc1cc(NC(=O)c2ccc(C)c(NC(=O)c3ccno3)c2)cc(C(F)(F)F)c1 | – | 20.9 µM (active) |
| C[N+]1(C)[C@@H]2C[C@@H](OC(=O)C(O)(c3cccs3)c3cccs3)C[C@H]1[C@@H]1O[C@@H]12 | 121% (inactive) | – |
| C=CC[C@@H]1C=C(C)C[C@H](C)C[C@H](OC)[C@H]2O[C@@](O)(C(=O)C(=O)N3CCCC[C@H]3C(=O)O[C@H](C(C)=C[C@@H]3CC[C@H](O)[C@H](OC)C3)[C@@H](C)[C@@H](O)CC1=O)[C@@H](C)C[C@@H]2OC | – | 1.66 µM (active) |
| CCNC(=O)c1cc2c(-c3cc(OCCN4CCCC4)c(Cl)cc3Cl)nc(N)nc2s1 | – | 1.18 µM (active) |
| Cc1cnc(NC(=O)Nc2cc(Br)c(C)cc2OC[C@@H]2CNCCO2)cn1 | – | 0.833 µM (active) |
| COc1cc(CCc2cc(NC(=O)c3ccc(N4C[C@@H](C)N[C@@H](C)C4)cc3)n[nH]2)cc(OC)c1 | – | 16.6 µM (active) |
| c1ccc2c(Oc3nc(Nc4ccc(N5CCOCC5)cc4)c4ncn(C5CCCCC5)c4n3)cccc2c1 | 116% (inactive) | – |
| Cn1cc(-c2cnn3c(N)c(Br)c([C@H]4CCCNC4)nc23)cn1 | – | 0.148 µM (active) |
| CC(=O)OCC(=O)[C@@]1(O)CC[C@H]2[C@@H]3CCC4=CC(=O)CC[C@]4(C)[C@@H]3C(=O)C[C@@]21C | 113% (inactive) | – |
| O=C(Nc1cc2cc[nH]c2cn1)c1ccccc1 | – | 14.8 µM (active) |
| C[C@H]1COc2c(N3CCN(C)CC3)c(F)cc3c(=O)c(C(=O)O)cn1c23 | 112% (inactive) | – |
| Cc1nc(NC(=O)N2CCC[C@@H]2C(N)=O)sc1-c1ccnc(C(C)(C)C(F)(F)F)c1 | – | 23.5 µM (active) |
| CC(C)C[C@H](NC(=O)[C@@H](NC(=O)c1cccc(-c2ccccc2)n1)[C@@H](C)O)B(O)O | – | 0.0372 µM (active) |
| CS(=O)(=O)N1CCc2c(-c3cnc(N)nc3)nc(N3CCOCC3)nc21 | – | 1.32 µM (active) |
